Measurements from PubChem BioAssay AID624256 (NMMLSC, 2012).
The whole screen tested about 360,000 compounds, of which about 3,700 (1%) were called active. Another 2% or so got no clear call; they are omitted.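 How the source made its calls: active means normalized GFP-positive differentiation at or above the plate's own cutoff, the solvent-only control mean plus 3 SD; inconclusive means no clear call, values can overlap the other calls; inactive means the rest.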 The entries come from a sample that favours actives as a whole.

Test: induction of myeloid progenitor differentiation, primary screen, cell-based, flow cytometry, MLPCN library (AID 624256);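 on GFP+ MAC1+ double positive: cells exposed to compound for four days before flow analysis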;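 on normalized GFP-positive differentiation: cells exposed to compound for four days before flow analysis; 0% = DMSO wells and 100% = fulvestrant positive control at 5 µM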
Conditions: ER-HoxA9 myeloid progenitors, lysozyme-GFP differentiation, at 10 µM; GFP+ MAC1+ double positive: measured here: differentiation confirmed by MAC1 staining, stronger effect = higher value; normalized GFP-positive differentiation: stronger effect = higher value

| SMILES | GFP+ MAC1+ double positive | outcome | normalized GFP-positive differentiation |
| --- | --- | --- | --- |
| CCOC(=O)C1=CCC(c2ccc(F)cc2)N(S(=O)(=O)c2ccc(C)cc2)C1 (stereo not given) | 0.9% | inactive | – |
| Cc1ccccc1-c1csc(C(O)c2cccc(Cl)c2)n1 (stereo not given) | 0.8% | inactive | – |
| CC(C)n1c(CN2CCN(Cc3ccccc3)CC2)nc2ccccc21 | 0.1% | inactive | – |
| CC1CN(Cc2ccccc2)C(=S)NC1=O (stereo not given) | 0.4% | inactive | – |
| O=C(OC1CC2CC1[C@H]1CCCCN1C2=O)N1CCOCC1 (stereo not given in full) | 0.9% | inactive | – |
| CC1=C(C(=O)N(C(C)C)C(C)C)CC(CC(=O)NCC2CCCCC2)C(=O)N1Cc1ccccc1 (stereo not given) | 0.3% | inactive | – |
| O=C(Nc1cccc(NC(=O)c2ccccc2[N+](=O)[O-])c1)c1ccccc1Cl | 0.4% | inactive | – |
| O=C(NCc1ccc(F)cc1)c1cc(C2CCCCN2C(=O)c2ccccn2)on1 (stereo not given) | 2.6% | inactive | – |
| CCOC(=O)c1ccn(S(=O)(=O)c2ccc(C)cc2)c1-c1ccccc1 | 1.4% | inactive | – |
| CCOC(=O)c1cc(-c2nnc(-c3cc(OC)c(OC)c(OC)c3)o2)c(C)nc1C | 0.3% | inactive | – |
| Cc1nn(-c2cc(Cl)ccc2N)c(=O)c2ccccc12 | 7.4% | – | 51.3% (active) |
| COc1ccc(CC(N)c2csc(NC(=O)Cc3ccccc3)n2)cc1 (stereo not given) | 0.8% | inactive | – |
| Cn1nc(C(F)(F)F)c2cc(C(=O)N3CCOCC3)sc21 | 0.1% | inactive | – |
| CN(C)C(CNC(=O)c1cccc(S(=O)(=O)N2CCc3ccccc3C2)c1)c1ccccc1 (stereo not given) | 0.7% | inactive | – |
| Cc1cccc(-n2c(SCC(=O)Nc3cccc(S(=O)(=O)NC4=NCCCCC4)c3)nc3ccccc3c2=O)c1C | 2.9% | – | 30% (active) |
| Nc1nc2cc(Cl)ccc2n1N | 1.5% | inactive | – |
| O=C(NCc1ccccn1)[C@@H]1CCCN1C(=O)[C@@H]1CCCN1C(=O)c1ccccc1 | 1.4% | inactive | – |
| Cc1cc2nc(C)n(CCCNC(=O)Nc3ccccc3)c2cc1C | 1.2% | – | 33% (active) |
| Cc1ccc(C)c(S(=O)(=O)N2CCN(C(=O)Nc3ccccc3)CC2)c1 | 0.3% | inactive | – |
| CCOc1ccc(CCNC(=O)Nc2ccccc2)cc1OCC | 0.6% | inactive | – |
| OC[C@@H]1CN(Cc2ccncc2)C[C@H](n2cnc3c(N4CCN(c5ccccc5)CC4)ncnc32)O1 | 1.1% | inactive | – |
| COc1ccc(N(CCC#N)S(=O)(=O)c2ccc(Cl)cc2)cc1 | 6.2% | – | 17% (active) |
| Cc1ccc(S(=O)(=O)N2CCCCC2)cc1NC(=O)c1cccnc1 | 1.2% | inactive | – |
| Cc1ccc(N2C(=O)c3ccccc3C2(O)c2ncc[nH]2)cc1 (stereo not given) | 1.1% | inactive | – |
| CCN1C[C@@H]2[C@@H]3C(=O)N(C)C(=O)[C@@H]3[C@](C)(C1=O)N2C(=O)c1ccccc1 | 10.9% | – | 43.5% (active) |
